Experimental data from PubChem BioAssay AID652197 (Broad Institute, 2013).
Several values for one entry are separate records, joined by “and”; a condition that tells them apart may be missing. Equal entries are not always repeated. Hit rate of the full screen: of about 340,000 compounds, about 500 (0.15%) were called active. The sample holds actives, similar compounds and a random draw of the others, so the mix is not that of the screen.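 Rule for the calls: active = mean replicate inhibition of at least 30%, or all replicates individually reaching that 30% level; inactive = mean below 30% and not every replicate reaching it.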

Biological target: Endoplasmic reticulum aminopeptidase 1 (Homo sapiens) (UniProt Q9NZ08)
Assay: inhibition of ERAP1 peptide trimming enzyme – biochemical, single point, plate reader, primary screen (AID 652197);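 note: 0% = neutral control wells and 100% = L-leucinethiol positive control wells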
Details: recombinant ERAP1, Leu-AMC fluorescence, 60 min; at 10.7 µM; stronger effect = higher value

Sequence of Endoplasmic reticulum aminopeptidase 1 (Homo sapiens) (Q9NZ08 whole entry, looked up): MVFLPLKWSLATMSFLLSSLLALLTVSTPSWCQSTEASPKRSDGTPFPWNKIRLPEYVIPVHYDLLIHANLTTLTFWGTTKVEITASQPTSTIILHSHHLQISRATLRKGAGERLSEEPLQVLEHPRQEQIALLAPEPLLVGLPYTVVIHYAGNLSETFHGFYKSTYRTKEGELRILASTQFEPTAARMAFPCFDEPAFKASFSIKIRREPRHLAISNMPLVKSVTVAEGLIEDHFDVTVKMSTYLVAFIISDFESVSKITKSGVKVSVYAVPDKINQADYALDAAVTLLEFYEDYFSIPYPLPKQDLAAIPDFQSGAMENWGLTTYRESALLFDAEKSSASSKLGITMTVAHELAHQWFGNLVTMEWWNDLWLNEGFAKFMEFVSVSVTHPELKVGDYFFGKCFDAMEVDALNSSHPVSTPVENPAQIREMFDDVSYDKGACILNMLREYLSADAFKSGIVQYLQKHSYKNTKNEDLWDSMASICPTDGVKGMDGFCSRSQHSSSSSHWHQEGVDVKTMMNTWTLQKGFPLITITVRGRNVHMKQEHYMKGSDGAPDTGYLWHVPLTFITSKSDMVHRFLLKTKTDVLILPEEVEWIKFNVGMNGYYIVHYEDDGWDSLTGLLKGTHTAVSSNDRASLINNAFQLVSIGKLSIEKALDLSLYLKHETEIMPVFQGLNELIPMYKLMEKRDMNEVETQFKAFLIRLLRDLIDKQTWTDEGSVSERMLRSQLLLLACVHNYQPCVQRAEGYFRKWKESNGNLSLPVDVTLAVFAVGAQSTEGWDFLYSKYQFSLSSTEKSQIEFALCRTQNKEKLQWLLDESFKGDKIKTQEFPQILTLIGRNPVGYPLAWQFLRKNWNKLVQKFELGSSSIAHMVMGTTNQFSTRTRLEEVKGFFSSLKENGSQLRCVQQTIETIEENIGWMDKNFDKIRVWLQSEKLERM

inhibition, active:
Cn1c(=O)[nH]c(=O)c2c1[nH]c(=S)n2Cc1ccccc1 30.6%
COc1ccc(C(=O)NCc2nnc(SCCOc3ccccc3)n2C)cc1 31.3%
COc1ccc(CCOC(=O)CNC(=O)c2ccc(Cl)cc2Cl)cc1 37.4%
C[C@H]([C@@H](O)[C@@H](O)[C@@H](C)C(C)(C)C)[C@H]1CC[C@H]2C3CC[C@H]4C[C@H](OS(=O)(=O)O)[C@@H](OS(=O)(=O)O)C[C@]4(C)[C@H]3CC[C@]12C (stereo partly drawn) 51.7%
COc1ccc2c(c1)c(=Cc1ccc(N(C)C)cc1)c1cc(-c3ccccc3)[n+](C)n12 48.3%
CN(c1ccccc1)S(=O)(=O)c1cc(C(=O)OCC(=O)N2CCN(C(=O)c3ccco3)CC2)ccc1Cl 60.1%
N#Cc1c(N2CCCCC2)nc(N)c2c(N)nc(SCC(=O)O)cc12 46.5%
CCCc1nc(-c2cc3cc(C)ccc3[nH]c2=O)no1 55.1%
Cc1cc2c(nc1C)CCCN2C 56.4%
COC(=O)/C=C\C(=O)Nc1cccc([N+](=O)[O-])c1 33.8%
Cc1cccn2c(=O)c3cc(C(=O)NCCN4CCOCC4)c(=N)n(Cc4cccnc4)c3nc12 54.5%

inhibition, inactive:
C/C=C/c1ccc2c(c1)[C@H]1[C@H](CCN1S(=O)(=O)c1cn(C)cn1)[C@H](CO)N2 -3.06%
Cc1ccc2nc3c(cc(C(=O)NCCc4ccccc4)c(=N)n3CC3CCCO3)c(=O)n2c1 (stereo not drawn) -79.5%
COc1ccccc1S(=O)(=O)N[C@@H]1C=C[C@H](CC(=O)NCc2cccc(F)c2)O[C@H]1CO 0.371%
C[C@H](CO)N1C[C@H](C)[C@H](CN(C)C(=O)c2ccccc2)OCCCC[C@H](C)Oc2ccc(N(C)C)cc2C1=O 1.85%
O=C(C[C@@H]1CC[C@H](NC(=O)NC2CCCCC2)[C@H](CO)O1)NCc1ccc(F)cc1 0.011%
O=C(c1cccc(F)c1)N1CC[C@@H]2[C@H](CO)Nc3ccc(-c4ccccc4)cc3[C@@H]21 -0.032%
O=C(OCC(=O)N1CCN(C(=O)c2ccco2)CC1)c1ccc(Cl)c(Cl)c1 0.999%
CCCNC(=O)Nc1ccc2c(c1)C(=O)N(C)C[C@H](OC)[C@H](C)CN[C@@H](C)CO2 -2.85%
Cc1noc(C)c1NC(=O)N(C)C[C@@H]1OCCCC[C@H](C)Oc2ccc(NS(=O)(=O)c3c(C)noc3C)cc2C(=O)N([C@@H](C)CO)C[C@@H]1C -2.92%
COc1ccc(NC(=O)N(C)C[C@@H]2OCCCC[C@H](C)Oc3ccc(NS(=O)(=O)c4cccs4)cc3C(=O)N([C@@H](C)CO)C[C@@H]2C)cc1 -4.78%
O=C(C[C@H]1CC[C@H]2[C@@H](COC[C@@H](O)CN2C(=O)Nc2ccc(C(F)(F)F)cc2)O1)NC1Cc2ccccc2C1 3.19%
CO[C@@H]1CN(C)C(=O)c2cc(NC(=O)C3CCOCC3)ccc2OC[C@H](C)N(Cc2cccnc2)C[C@H]1C 0.791%
CCC(CC)NC(=O)/C=C/c1cccc([N+](=O)[O-])c1 4.03%
CC(=O)N(C)C[C@H]1[C@H](c2ccc(C3=CCCCC3)cc2)[C@H](CO)N1CC1CC1 2.34%
O=C(C[C@H]1CC[C@H]2[C@@H](COC[C@@H](O)CN2Cc2nccs2)O1)NCc1ccccc1Cl 0.949%
O=C(C[C@@H]1C=C[C@H](NC(=O)C2CCC2)[C@@H](CO)O1)NCC1CC1 0.604%
CNC[C@H]1Oc2cc(-c3ccc(OC)cc3)ccc2S(=O)(=O)N([C@H](C)CO)C[C@@H]1C -1.76%
CN1CCN(C(=O)C[C@H]2CC[C@H]3[C@@H](COC[C@H](O)CN3CC3CCCC3)O2)CC1 1.07%
COc1ccc2c3c(n(C)c2c1)[C@@H](CO)N(C(=O)Nc1cccc(F)c1)CC31CCN(Cc2nccs2)CC1 -1.39%
Cc1ccc(-c2ccc(C3[C@H]4CNC[C@@H]3N4S(=O)(=O)c3ccccc3C)cc2)cc1 (stereo partly drawn) 1.57% and -0.081%
N#C[C@@H]1[C@H](c2ccccc2-c2ccccc2F)[C@@H](CO)N1C(=O)C1CCOCC1 0.396%
O=C(C[C@@H]1C=C[C@H](NC(=O)Nc2ccccc2F)[C@H](CO)O1)NCc1ccc(F)cc1 -4.09%
O=C(Nc1ccccc1F)N1CC(=O)N2[C@H](CO)[C@H](c3ccc(C#CC4CC4)cc3)[C@@H]2C1 -1.09%
Cc1ccc2[nH]c(=O)c(CN(C)S(=O)(=O)c3cccc4nonc34)cc2c1 0.344%
CC(=O)O[C@H]1CC[C@@]2(C)[C@@H](CC[C@@H]3[C@@H]2CC[C@]2(C)[C@@H](C(C)(C)O)C[C@@H]32)C1 -4.42%
O=C(C[C@H]1C[C@@H]2c3cc(NS(=O)(=O)c4ccc(F)cc4)ccc3O[C@@H]2[C@H](CO)O1)NCc1cccc(F)c1 -2.83%
CNC(=O)C[C@@H]1CC[C@@H]2[C@H](COC[C@@H](O)CN2S(=O)(=O)c2ccccc2Cl)O1 0.052%
CCCNC(=O)Nc1ccc2c(c1)OC[C@H](C)N(CCC(F)(F)F)C[C@H](C)[C@@H](OC)CN(C)C2=O 1.36%
COc1ccc(CCn2c(=N)c(C(=O)NCC3CCCO3)cc3c(=O)n4cccc(C)c4nc32)cc1OC (stereo not drawn) 1.75%
O=C(Nc1ccc(F)cc1)N[C@H]1CC[C@H](CCn2cc(C3(O)CCCC3)nn2)O[C@@H]1CO -1.65%
C[C@@H]1CN([C@H](C)CO)C(=O)c2cc(NS(C)(=O)=O)ccc2O[C@H]1CN(C)C(=O)Nc1cccc2ccccc12 0.237%
C[C@H]1CN([C@@H](C)CO)C(=O)c2cc(NS(=O)(=O)c3cccs3)ccc2O[C@@H]1CN(C)C(=O)Nc1ccccc1 -2.47%
Cc1noc(C)c1S(=O)(=O)Nc1cccc2c1O[C@@H](CN(C)S(=O)(=O)c1cn(C)cn1)[C@@H](C)CN([C@H](C)CO)C2=O 1.15%
CC(C)NC(=O)N[C@H]1CC[C@@H](CC(=O)NCc2ccc(Oc3ccccc3)cc2)O[C@@H]1CO -0.517%
CN(C)Cc1cn(CC[C@H]2CC[C@@H](NS(=O)(=O)c3ccccc3)[C@H](CO)O2)nn1 -0.48%
O=C(O)C[C@@H]1C[C@@H]2c3cc(NC(=O)NC4CCCC4)ccc3O[C@@H]2[C@H](CO)O1 0.604%
CN(C)C(=O)C[C@H]1C[C@H]2c3cc(NC(=O)Nc4ccc(C(F)(F)F)cc4)ccc3O[C@H]2[C@@H](CO)O1 -0.814%
CCCC#Cc1ccc([C@H]2[C@H]3CN(C(=O)c4cccnc4)CC(=O)N3[C@H]2CO)cc1 -1.39%
O=C(C[C@H]1CC[C@H]2NC[C@@H](O)COC[C@@H]2O1)NCCN1CCCC1 1.06%
COc1ccc(NC(=O)Nc2ccc3c(c2)C(=O)N([C@@H](C)CO)C[C@@H](C)[C@H](CN(C)S(=O)(=O)c2cccs2)O3)cc1 2.02%
CN1CCCCC(NC(=O)C(C)(C)C)C1=O (stereo not drawn) -3.81%
CN(C)C(=O)C[C@@H]1C[C@H]2c3cc(NC(=O)Nc4ccccc4F)ccc3O[C@H]2[C@@H](CO)O1 -1.15%
CN1C(=O)c2cc(NS(=O)(=O)CC(F)(F)F)ccc2OC[C@H]2O[C@@H](CC(=O)NCc3ccc(Cl)c(Cl)c3)CC[C@@H]21 -2.14%
COc1ccc(CCNC(=O)COC(=O)c2cnc(Cl)c(Cl)c2)cc1 -0.478%
C/C(Cc1ccccc1)=N\NC(=O)CNC(=O)c1cccc(Br)c1 7.75%
COC(=O)C[C@@H]1CC[C@H]2[C@H](COc3ccc(NC(=O)c4ccccc4F)cc3C(=O)N2C)O1 0.852%
O=C(C[C@H]1CC[C@H]2[C@@H](COC[C@H](O)CN2S(=O)(=O)c2cccc(F)c2)O1)NC1CCC1 -1.89%
Cc1noc(C)c1C(=O)N(C)C[C@H]1OCc2ccccc2-c2c(n(C)c3ccccc23)C(=O)N([C@@H](C)CO)C[C@H]1C -0.288%
CCC(=O)N[C@H]1CC[C@@H](CC(=O)NCC2CC2)O[C@@H]1CO -1.77%
C[C@@H]1CN([C@@H](C)CO)C(=O)c2cc(C#CC3CCCCC3)cnc2O[C@H]1CN(C)C(=O)Cc1ccccn1 4.3%
CCCNC(=O)Nc1ccc2c(c1)OC[C@H](C)N(C(=O)C1CCC1)C[C@H](C)[C@@H](OC)CN(C)C2=O 2.58%
C#Cc1ccc([C@H]2C=C(C(=O)O)O[C@@H](OCC)[C@@H]2CCCO)cc1 -6.5%
C[C@H]1CN([C@@H](C)CO)C(=O)Cc2cc(NC(=O)c3ccncc3)ccc2O[C@@H]1CN(C)C(=O)Nc1ccccc1 1.04%
CCCN1C[C@H](C)[C@@H](OC)CN(C)C(=O)c2ccc(NC(=O)c3cnccn3)cc2OC[C@H]1C 4.52%
O=C(Nc1ccccc1F)N1CC(=O)N2[C@@H](CO)[C@H](c3ccc(C#CC4CCCC4)cc3)[C@@H]2C1 -1.61%
CC(C)NC(=O)N1CCCCN2[C@@H](CO)[C@@H](c3ccc(C#Cc4ccccc4)cc3)[C@@H]2C1 0.974%
CO[C@@H]1CN(C)C(=O)c2ccc(NC(=O)Nc3c(C)noc3C)cc2OC[C@@H](C)N(C(=O)Nc2cccc(Cl)c2)C[C@H]1C -0.693%
O=C(OCC(=O)N1CCN(C(=O)c2ccco2)CC1)c1cccc(O)c1 -0.23%
Cc1noc(C)c1S(=O)(=O)N(C)C[C@H]1Oc2c(NC(=O)c3cnccn3)cccc2C(=O)N([C@H](C)CO)C[C@H]1C 5.55%
CN(C)C(=O)c1cccc(-c2ccc([C@H]3[C@H]4CN(C(=O)Cc5ccccc5)CC(=O)N4[C@H]3CO)cc2)c1 1.83%
COc1ccc2c3c([nH]c2c1)[C@H](CO)N(C(=O)C1CCC1)CC31CCN(Cc2cccc(F)c2)CC1 0.436%
COc1ccc(NC(=O)N(C)C[C@@H]2OCCCC[C@@H](C)Oc3ccc(NS(C)(=O)=O)cc3C(=O)N([C@@H](C)CO)C[C@H]2C)cc1 4.38%
O=C(Nc1ccccc1F)N1CC(=O)N2[C@H](C1)[C@@H](c1ccc(C#CC3CC3)cc1)[C@@H]2CO -0.691%
O=C(NC1Cc2ccccc2C1)[C@H]1[C@H](CO)[C@H]2Cn3c(ccc(C4=CCCCC4)c3=O)[C@H]2N1CC1CC1 -5.27%
NCC[C@H]1CC[C@H](NC(=O)C2CC2)[C@@H](CO)O1 2.22%
Cc1nc(N2[C@H](CO)[C@H](c3ccccc3)[C@H]2CNCC2CCC2)sc1C 2.07%
CO[C@@H]1CN(C)C(=O)c2ccc(NC(=O)Nc3cc(F)ccc3F)cc2OC[C@@H](C)N(C)C[C@@H]1C 2.65%
C[C@@H]1CN([C@H](C)CO)C(=O)c2cc(NC(=O)c3ccncc3)ccc2O[C@@H](C)CCCCO[C@@H]1CN(C)CC1CC1 -0.674%
COc1ccc(-c2ccc([C@@H]3[C@H](CN(C)S(C)(=O)=O)N[C@@H]3CO)cc2)cc1 -0.559%
O=C(O)CSc1ccc(S(=O)(=O)N2CCCC2)cn1 0.672%
CN1c2ccc(Br)cc2[C@@H]2[C@@H](CCN2S(=O)(=O)c2ccc(F)cc2)[C@@H]1CO -0.368%
CCC(=O)N(CCc1ccccc1)Cc1cc2cc(C)ccc2[nH]c1=O -2.61%
COc1ccc(S(=O)(=O)Nc2ccc3c(c2)C(=O)N([C@@H](C)CO)C[C@H](C)[C@H](CN(C)S(=O)(=O)c2c(C)noc2C)OCCCC[C@@H](C)O3)cc1 -3.22%
CC(C)c1cn(CC[C@@H]2CC[C@@H](NC(=O)C3CC3)[C@H](CO)O2)nn1 -4.66%
O=C(N[C@H]1C=C[C@@H](CC(=O)N2CCc3ccccc3C2)O[C@@H]1CO)C1CCOCC1 -0.073%
O=C(c1ccc(F)cc1)N1CC(=O)N2[C@@H](CO)[C@@H](c3ccc(C#Cc4ccc(F)cc4)cc3)[C@@H]2C1 -1.04%
O=C(Nc1cc(F)ccc1F)N1C[C@H]2[C@@H](c3ccccc31)[C@@H](CO)N2CC1CCCC1 -1.13%
